PubChem BioAssay AID504656 (National Center for Advancing Translational Sciences (NCATS), 2011)
The source made the active and inactive calls.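 The calls were made as follows: active = any inhibition of parasite growth seen in the dose series, which yields a fitted potency; inactive = compounds showing no inhibition.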

Experiment: Inhibitors of Cruzain: Trypanosoma Cruzi Growth Inhibition Assay
Settings: T. cruzi in NIH/3T3, beta-gal CPRG absorbance, 4 d
Description: Cruzain is a cysteine protease from the tropical parasite Trypanosoma cruzi. This assay protocol is for testing followup compounds for T. Cruzi growth inhibition. See following references for additional details: Jadhav A, et al. J Med Chem. 2010 Jan 14;53(1):37-51. Mott BT, et al. J Med Chem. 2010 Jan 14;53(1):52-60. Ferreira, et al. J Med Chem. 2010 Jul 8;53(13):4891-905. Bettiol E, et al. PLoS Negl Trop Dis. 2009;3(2):e384. Assay Provider: Shoichet, Brian; University of California, San Francisco and Ana Rodriguez, New York University School of Medicine. Screening Center PI: Austin, C.P. Screening Center: NIH Chemical Genomics Center [NCGC]
NIH/3T3 cells and parasites were harvested, washed once and resuspended in DMEM supplemented with 2% FBS and Pen-Strep-Glut. […] Different numbers of NIH/3T3 cells were seeded in 96-well plates. After 3 h, compounds were added at the indicated concentrations and mixed by pipetting. BZN tablets (Rochagan, Roche) dissolved in DMSO and 4uM Amphotericin B solution (Sigma-Aldrich) were used as positive controls. Different numbers of T. cruzi parasites were added in a final volume of 200 ul/well. […] Plates were incubated at 37 degrees C for 4 h and absorbance was read at 590 nm using a Tecan Spectra Mini plate reader. […] The IC50 was determined as the concentration at which the activity (absorbance) was half that in the absence of compound. […]

SMILES	Potency
Cc1ccc(OCCn2c(CCNC(=O)C3CCCCC3)nc3ccccc32)cc1	64 µM (active)
